Our source for the growth values is PubChem BioAssay (NCI).

Some test systems named below: SR leukemia; RPMI-8226 leukemia; OVCAR-8 ovarian; OVCAR-5 ovarian; OVCAR-4 ovarian; SK-OV-3 ovarian; IGROV1 ovarian; OVCAR-3 ovarian; HS 578T breast; NCI/ADR-RES ovarian; T-47D breast; BT-549 breast; MDA-MB-435 melanoma; SW-620 colon; MCF7 breast; HCT-116 colon; HCC-2998 colon; KM12 colon.
Test in all cases: NCI-60 one-dose screen, 48 h (100 = growth as untreated, 0 = no growth, -100 = all killed)
Holding throughout (conditions): 10 µM unless noted

Compounds without any hit were thinned out: in the full panel of roughly 83,000, 20% have a hit.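 96-well plates, one dose, 48 hours. Percent growth reported; active if below 10.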 A number with no mark means an inactive call. Active and inactive are the calls of the source.

Regarding `Cn1cc(-c2csc(-c3cn(C)c4ccccc34)n2)c2cnccc21`, the growth in the test on SR leukemia is -0.518% (active); in the test on RPMI-8226 leukemia, -18.6% (active); in the test with OVCAR-8 ovarian, 27.4%; in the test with OVCAR-5 ovarian, 77.4%; in the test on OVCAR-4 ovarian, 68.1%; in the test with SK-OV-3 ovarian, 105%. In addition, the growth was 68.5% in the test with IGROV1 ovarian; 43.9% with OVCAR-3 ovarian; 97.5% in the test on HS 578T breast; 41.8% in the test on NCI/ADR-RES ovarian; 67.4% with T-47D breast; 87.8% with BT-549 breast. The growth with MDA-MB-435 melanoma is -79.4% (active); in the test on SW-620 colon it was -47.6% (active); in the test on MCF7 breast, 10.5%; in the test on HCT-116 colon, -74.6% (active); in the test on HCC-2998 colon, -63.4% (active); with KM12 colon, 26.6%.

As for `O=c1cc(C(F)(F)F)c2cc(-c3cc4ccccc4c(=O)o3)c(O)cc2o1`, the growth was 85.5% in the test with SR leukemia; 17.7% in the test with RPMI-8226 leukemia; 87% in the test on OVCAR-8 ovarian; 103% in the test with OVCAR-5 ovarian; 64% in the test with OVCAR-4 ovarian; 73.3% with SK-OV-3 ovarian. The growth was 92.6% in the test on IGROV1 ovarian; 56.9% in the test on OVCAR-3 ovarian; 79.5% with HS 578T breast; 78.9% in the test with NCI/ADR-RES ovarian; 49.4% with T-47D breast; 63.6% with BT-549 breast. Further, the growth in the test with MDA-MB-435 melanoma is 72.8%; in the test with SW-620 colon, 86.1%; in the test with MCF7 breast it was 77.4%; with HCT-116 colon it was 71.7%; in the test on HCC-2998 colon, 92.8%; in the test with KM12 colon, 76.5%.

As to `Cc1[nH]c(C(=O)Nc2ccccc2OC2CCN(CCN3CCOCC3)CC2)c(Cl)c1Cl`, the growth with SR leukemia was 10.3%; in the test on RPMI-8226 leukemia it was 67.4%; with OVCAR-8 ovarian it was 101%; in the test on OVCAR-5 ovarian, 96.4%; with OVCAR-4 ovarian it was 97.7%; in the test with SK-OV-3 ovarian, 111%. In addition, the growth was 101% with IGROV1 ovarian; 109% in the test on OVCAR-3 ovarian; 93.8% with HS 578T breast; 97.6% in the test on NCI/ADR-RES ovarian; 86.6% with T-47D breast; 80.5% with BT-549 breast. Further, the growth in the test with MDA-MB-435 melanoma is 105%; with SW-620 colon, 99.7%; in the test on MCF7 breast, 87.2%; in the test with HCT-116 colon it was 77.1%; with HCC-2998 colon, 107%; in the test on KM12 colon, 103%.

For `O=c1oc2c(cc1-c1ccccc1)c[n+]([O-])c1ccccc21`, the growth was 103% in the test on SR leukemia; 98.2% with RPMI-8226 leukemia; 94.9% with OVCAR-8 ovarian; 102% with OVCAR-5 ovarian; 98.6% with OVCAR-4 ovarian; 104% in the test on SK-OV-3 ovarian. In addition, the growth is 102% in the test on IGROV1 ovarian; 112% in the test with OVCAR-3 ovarian; 99.9% with HS 578T breast; 109% in the test on NCI/ADR-RES ovarian; 91% in the test with T-47D breast; 95.5% in the test on BT-549 breast. The growth was 101% in the test on MDA-MB-435 melanoma; 103% in the test on SW-620 colon; 91.1% in the test on MCF7 breast; 98.8% in the test with HCT-116 colon; 107% with HCC-2998 colon; 104% with KM12 colon.

As to `CCOC(=O)c1c(C)nc2c(c1N)C(=O)C(=O)N2Cc1ccc(OC)cc1`, the growth with SR leukemia was 31%; in the test with RPMI-8226 leukemia it was 20.1%; in the test with OVCAR-8 ovarian it was 61.6%; in the test on OVCAR-5 ovarian it was 97.5%; with OVCAR-4 ovarian it was 46.6%; in the test with SK-OV-3 ovarian, 108%. Besides, the growth was 82.5% in the test with IGROV1 ovarian; 18.2% in the test with OVCAR-3 ovarian; 79.2% in the test with HS 578T breast; 8.45% (active) with NCI/ADR-RES ovarian; 49.1% in the test with T-47D breast; 80.5% in the test with BT-549 breast. Further, the growth with MDA-MB-435 melanoma is 31%; with SW-620 colon it was 41.9%; in the test with MCF7 breast, 18.6%; with HCT-116 colon, 25.1%; with HCC-2998 colon, 99.3%; with KM12 colon, 25.7%.

On to `O=C(O)c1cn(C2CC2)c2cc(N3CCN(C(=O)N4CCOCC4)CC3)c(F)cc2c1=O`, for which the growth with SR leukemia is 116%; in the test with RPMI-8226 leukemia, 108%; in the test on OVCAR-8 ovarian, 104%; in the test on OVCAR-5 ovarian it was 104%; with OVCAR-4 ovarian it was 106%; with SK-OV-3 ovarian it was 100%. Besides, the growth was 94% with IGROV1 ovarian; 109% with OVCAR-3 ovarian; 119% in the test with HS 578T breast; 105% with NCI/ADR-RES ovarian; 110% in the test on T-47D breast; 95.7% in the test on BT-549 breast. Moreover, the growth with MDA-MB-435 melanoma is 105%; in the test with SW-620 colon it was 112%; in the test with MCF7 breast it was 103%; with HCT-116 colon it was 110%; with HCC-2998 colon, 107%; with KM12 colon it was 104%.

Take `CCCCCCCCn1ccc2cc(NC(=O)CN3CCN(c4cc(C)nc(Cl)n4)CC3)ccc21`: the growth in the test on SR leukemia was 73.3%; in the test on RPMI-8226 leukemia, 73.5%; with OVCAR-8 ovarian it was 94.9%; with OVCAR-5 ovarian, 95.2%; with OVCAR-4 ovarian, 75.2%; with SK-OV-3 ovarian, 105%. The growth was 72.5% with IGROV1 ovarian; 108% in the test on OVCAR-3 ovarian; 94.2% with HS 578T breast; 84.8% in the test on NCI/ADR-RES ovarian; 67.8% in the test with T-47D breast; 75% in the test with BT-549 breast. Also, the growth in the test on MDA-MB-435 melanoma was 84.1%; with SW-620 colon it was 95.3%; with MCF7 breast it was 75.4%; with HCT-116 colon it was 79.2%; in the test with HCC-2998 colon, 106%; in the test on KM12 colon, 91.9%.

With `N#C/C(=C\c1ccc(-c2cccc(Cl)c2)o1)C(=O)Nc1ncc(Cc2ccc(Cl)cc2)s1`, the growth was 29.9% in the test on SR leukemia; 81.1% with RPMI-8226 leukemia; 40.4% in the test on OVCAR-8 ovarian; 47.1% in the test on OVCAR-5 ovarian; -45.5% (active) with OVCAR-4 ovarian; 78% in the test with SK-OV-3 ovarian. For the same compound, the growth in the test on IGROV1 ovarian was 30.5%; in the test with OVCAR-3 ovarian, 11.3%; with HS 578T breast it was 24.4%; with NCI/ADR-RES ovarian, 54.6%; in the test on T-47D breast, 20.7%; in the test with BT-549 breast, 72.9%. Moreover, the growth was 56.5% in the test with MDA-MB-435 melanoma; 62.5% with SW-620 colon; 54.4% in the test with MCF7 breast; 41.9% with HCT-116 colon; 94.3% in the test with HCC-2998 colon; 48.6% with KM12 colon.

Consider `C[C@@H]1NC(=O)[C@H](Cc2ccccc2)N(Cc2cccnc2)C1=O`, for which the growth is 96.9% in the test on SR leukemia; 105% in the test on RPMI-8226 leukemia; 102% in the test on OVCAR-8 ovarian; 96.7% in the test on OVCAR-5 ovarian; 102% in the test with OVCAR-4 ovarian; 99.2% in the test with SK-OV-3 ovarian. The growth is 107% with IGROV1 ovarian; 110% in the test with OVCAR-3 ovarian; 94.3% in the test on HS 578T breast; 104% in the test with NCI/ADR-RES ovarian; 94.6% in the test on T-47D breast; 73.2% in the test with BT-549 breast. The growth in the test with MDA-MB-435 melanoma was 104%; in the test on SW-620 colon, 97.2%; with MCF7 breast it was 91.5%; in the test with HCT-116 colon it was 71%; in the test with HCC-2998 colon, 106%; with KM12 colon, 103%.
